According to PubChem BioAssay AID2546 (National Center for Advancing Translational Sciences (NCATS), 2010):
The campaign covered roughly 310,000 compounds. About 11,000 (3.5%) were called active. Roughly 8% stayed inconclusive and do not appear here. The sample holds actives, similar compounds and a random draw of the others, so the mix is not that of the screen. Values without a mark were called inactive. Calls follow the shape of the dose curve; as a rule, active = well fitted inhibition curve with a large enough effect; inconclusive = small, poorly fitted or top-dose-only effect, or effect the other way; inactive = flat fitted curve, though single readings scatter.

Assay: VP16 counterscreen qHTS for inhibitors of ROR gamma transcriptional activity;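 also: Gal4-VP16 expression switched on by copper sulfate through the metallothionein promoter; nearly all actives have a fitted effect of over 50% in size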
Conditions: Drosophila S2 Gal4-VP16 UAS-luciferase, luminescence, 20 h; series mostly up to 53.6 µM; activity, negative = inhibition: at the top concentration
% is scaled to controls: 0 for no effect and ±100 for the full control effect; potency is read from the fitted curve at half-maximal effect.

Structure (SMILES) | activity, negative = inhibition [%] | Potency
Cc1cc(C)c(NC(=O)CSc2nc3ccncc3[nH]2)c(C)c1 | -3.75 | –
Cc1cc(C)cc(C(=O)OCC(=O)NCCNC(=O)COC(=O)c2cc(C)cc(C)c2)c1 | – | 0.0891 µM (active)
Cc1sc2ncn(CC(=O)NCCCC(=O)N(C)Cc3ccccc3)c(=O)c2c1C | 13.7 | –
CCN(CC)CCn1c(=S)[nH]c2ncccc2c1=O | 7.04 | –
O=c1c([N+](=O)[O-])cc(C(F)(F)F)cn1Cc1cccc(Cl)c1 | -12.8 | –
O=C(CNc1cccc(S(=O)(=O)N2CCCCC2)c1)Nc1ccccc1F | -17.1 | –
COc1ccc(CNc2nccs2)cc1 | -1.03 | –
O=C(N/C(=C\c1ccc([N+](=O)[O-])cc1)C(=O)N1CCOCC1)c1cccc(Br)c1 | -11.1 | –
Cc1ccc(SC(CC(=O)c2ccc(C(C)(C)C)cc2)C(=O)O)cc1 (centres undefined) | – | 5.01 µM (active)
CCCOc1ccc(-c2nc(N)n[nH]2)cc1 | -8.77 | –
c1c2c(cc3sc(N4CCCCC4)nc13)OCCO2 | – | 1.26 µM (active)
O=C1N/C(=N\N=C\c2ccco2)SC1Cc1ccc(F)cc1 (centres undefined) | – | 4.47 µM (active)
CCn1c(C(C)C)n[nH]c1=S | 2.29 | –
CC(=O)Nc1ccc(NC(=O)CN2C(=O)COc3ccc(S(=O)(=O)N4CCCCC4)cc32)cc1 | -2.53 | –
CN(c1ccccc1)S(=O)(=O)c1cc(C(=O)OCC(=O)N2CCN(C(=O)c3ccco3)CC2)ccc1Cl | 7.37 | –
CC/C(C)=N/Nc1nc2sc3c(c2c(=O)[nH]1)CC(C)(C)OC3 | -5.75 | –
C/C(=N\OCC(=O)O)c1ccc(Cl)cc1 | -2.96 | –
O=C(NCCc1ccccc1Cl)C1CCC(=O)N(CCCc2ccccc2)C1 (centres undefined) | -8.62 | –
O=C(O)c1ccc2c(=O)n3c(nc2c1)/C(=C/c1ccc(OC(F)F)cc1OC(F)F)CC3 | -2.9 | –
CCC(C(=O)OC)n1cnc2scc(-c3ccc(C)cc3)c2c1=O (centres undefined) | -5.09 | –
CN(C)S(=O)(=O)c1ccc(NC(=O)COC(=O)c2n[nH]c3ccccc23)cc1 | – | 8.91 µM (active)
NCCCCCC(=O)N/N=C/c1ccc2nccnc2c1 | 4.99 | –
O=C(CC(=O)Nc1ccc(Cl)c(Cl)c1)N/N=C/c1ccc(O)cc1 | -6.4 | –
O=C(Nc1cccc(C(F)(F)F)c1)c1cnccn1 | 12.2 | –
CC(=O)c1cccc(OCc2cc(C(=O)NC(C)Cc3cccnc3)no2)c1 (centres undefined) | 16 | –
CCOc1ccc(N(CC)S(=O)(=O)c2cccc3nsnc23)cc1 | 3.67 | –
CCOC(=O)c1c(S(=O)(=O)NCC(=O)Nc2ccc(C)cc2)c(C)n(C)c1C | 0.589 | –

Structure (SMILES) | activity, negative = inhibition [%] | Potency
O=C(CSc1cccc2cccnc12)N/N=C/c1cccnc1 | – | 20 µM (active)
O=[N+]([O-])c1ccc(N(CCO)Cc2ccccc2)c([N+](=O)[O-])c1 | -0.982 | –
Cc1sc2nc(SCCO)n(-c3ccccc3)c(=O)c2c1C | -3 | –
CN(Cc1ccc(F)cc1Cl)S(=O)(=O)c1cccs1 | -4.3 | –
CCOC(=O)c1[nH]cnc1C(=O)Nc1ccccc1C | -6.62 | –
COCCN(C(=O)CCC(=O)Nc1nccs1)C(C(=O)NC(C)(C)C)c1ccc(Cl)cc1 (centres undefined) | 7.06 | –
Cc1ccc(-n2c(C)cc(/C=N\NC(=O)CC(=O)NC(C)C)c2C)cc1 | -7.74 | –
CCOC(=O)c1c(C)[nH]c(C(=O)NCc2ccccc2OC)c1C | -2.66 | –
C=Cn1cc[n+](CC(=O)c2ccc(OC)c(OC)c2)c1 | -1.6 | –
COc1ccc(OC)c(Nc2nc(-c3ccc(O)c(O)c3)cs2)c1 | – | 8.91 µM (active)
Cn1c(CC(=O)Nc2ccc(F)cc2)nnc1SCC(=O)NC1CCCCC1 | 1.19 | –
O=C(CSc1nc2nccnc2c(=O)n1Cc1cccs1)Nc1ccccc1F | 8.14 | –
CCN(CC)CC(=O)Nc1sc2c(c1C(=O)c1ccccc1C)CCC2 | – | 17.8 µM (active)
COC(=O)c1cc(NC2c3ccccc3C(=O)N2c2ccc(Cl)cn2)cc(C(=O)OC)c1 (centres undefined) | – | 11.2 µM (active)
O=Cc1cn(Cc2ccccc2)nc1-c1cccnc1 | 1.13 | –
COc1cccc(-c2nc3n(n2)C(c2ccccc2Cl)C(C(N)=O)=C(C)N3)c1 (centres undefined) | -5.08 | –
Cc1cc(C(=O)NNC(=S)Nc2ccccc2C)cs1 | -21.2 | –
Cc1cccc(C(=O)NCCCN(C)CCCNC(=O)c2cccc(C)c2)c1 | -3.12 | –
COc1ccccc1CNC(=O)c1ccc(N(C)S(=O)(=O)c2ccc(C)cc2)cc1 | -4.62 | –
O=C(O)CSCC(=O)Nc1cccc(C(F)(F)F)c1 | 10.4 | –
Cc1cccc(C)c1OCCN1CCOCC1 | 6.41 | –
CC(C)Nc1ccc(-n2nc3ccccc3[n+]2[O-])cc1 | – | 10 µM (active)
O=C(NCc1ccccc1Cl)C1CCN(S(=O)(=O)c2cccc3nonc23)CC1 | -5.38 | –
COc1cc2c(cc1OC)CN(C(=O)c1cc(S(=O)(=O)N3CCCCC3)ccc1Cl)CC2 | 6 | –
O=C1NCC(=O)N(Cc2ccccc2)/C1=C/c1ccccc1 | 0.172 | –
CC1(C)Cc2c(sc(NC(=O)C(=O)NCC3CCCO3)c2C(=O)O)CO1 (centres undefined) | 9.69 | –
Cc1cccc(S(=O)(=O)N2CN(CC3CCCO3)c3nc4ccccc4nc32)c1 (centres undefined) | 5.1 | –
